# Rows were chosen to be rich in hits. Some 8.1% of all compounds tested hit in one or more screens of this group.
# KB-V1 MDR tox – qHTS assay for MDR1-selective chemotherapeutics: Primary screen using the drug-selected MDR subline cells KB-V1. Potency, µM (doses to about 46.1 µM), usual class: cytotoxic. KB-V1 MDR cells viability, CellTiter-Glo, 72 h. 400,000 tested, 3.4% active. AID 1347076, 2019; further: nearly all actives have a fitted effect of over 60% in size
#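 KB-V1 MDR subline cells in DMEM (phenol-red free, 10% FBS) exposed to compounds in qHTS concentration series for 72 h at 37 degrees C. Viability read by CellTiter-Glo luminescence; concentration-effect curves fitted after normalization and correction.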
# SW480 rereplic – A quantitative high throughput screen for small molecules that induce DNA re-replication in SW480 colon adenocarcinoma cells; SW480 DNA re-replication, Hoechst DNA content imaging, 48 h; AID 624297, 2012; 340,000 tested, 1.8% active; Potency, µM (titrated, usually from 46.1 µM), hits mostly activators; further: nearly all actives have a fitted effect of over 55% in size
#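 250 cells/well; 23 nL cpd via pin tool; 48 hr, 37 C, 5% CO2; Hoechst 40 min; imager read of total nuclear intensity, ex 405/em 500-530 nm.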
# MCF10A rereplic – A quantitative high throughput screen for small molecules that induce DNA re-replication in MCF 10a normal breast cells; MCF 10A DNA re-replication, Hoechst nuclear intensity, 48 h; AID 624296, 2012; 350,000 tested, 2.9% active; Potency, µM (highest dose often 46.1 µM), hits mostly activators; further: nearly all actives have a fitted effect of over 50% in size
# ELG1 repair inh – qHTS screen for small molecules that inhibit ELG1-dependent DNA repair in human embryonic kidney (HEK293T) cells expressing luciferase-tagged ELG1. HEK293T ELG1-luciferase reporter, luminescence, 16 h; DNA damage induced by 5-fluorouridine. Potency, µM (titrated, usually from 46.1 µM), most hits filed as inhibitors. AID 504467, 2011. 330,000 tested, 2.3% active; further: nearly all actives have a fitted effect of over 55% in size
#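 Cells (2,000 per well) received 5-fluorouridine plus test compound or DMSO and were incubated 16 hr at 37 °C, 5% CO2. Luciferase activity was read by luminescence 30 min after ONE-Glo addition; signal suppression marked inhibition of damage-induced ELG1 function.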
# KB-3-1 tox – qHTS assay for MDR1-selective chemotherapeutics: Primary screen using the parental adenocarcinoma cell KB-3-1. KB-3-1 viability, CellTiter-Glo ATP luminescence, 72 h. Potency, µM (titrated, usually from 46.1 µM), usual class: cytotoxic. 400,000 tested, 1.4% active; further: nearly all actives have a fitted effect of over 60% in size
#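 KB-3-1 parental drug-naive adenocarcinoma cells in DMEM/10% FBS, incubated 72 h at 37 C with pin-transferred compounds across a concentration series. Viability by CellTiter-Glo luminescence; concentration-response curves fitted after normalization.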
# Numbers stand for hits; i = inactive; ? = inconclusive; nt = no result given. The call rests on the fitted dose curve; in most records, active means well fitted curve in the direction sought with a large enough effect; inconclusive means small, poorly fitted or top-dose-only effect, or another doubt; inactive means no such curve, though single readings can be large; an effect the other way counts as inactive or inconclusive.
SMILES,KB-V1 MDR tox,SW480 rereplic,MCF10A rereplic,ELG1 repair inh,KB-3-1 tox
COc1ccc(NC(=O)Cn2nnc(C(=O)NCc3ccccc3)c2N)c(OC)c1,i,?,16.4µM,i,?
O=C(CSc1nc2[nH]ncc2c(=O)[nH]1)Nc1ccc(Cl)cc1,i,i,i,i,i
CCC(=O)[C@@H](C)[C@@H](OC(C)=O)[C@H](C)C[C@@H](C)[C@H]1OC(=O)C[C@@]2(O)CC=C(C)C(O2)C(C)=CCCC[C@H](O[C@H]2C[C@@H](OC(N)=O)[C@H](OC(C)=O)[C@@H](C)O2)C=C[C@H](C)C[C@H]1C,i,nt,nt,nt,1.3µM
COc1ccc(-n2nc(C(=O)NCC(=O)NCCc3ccc(OC)c(OC)c3)c3ccccc3c2=O)cc1Cl,?,i,?,6.51µM,?
CC(C)C[C@@H]1O[C@H](CCc2ccccc2)Cc2[nH][nH]c(=O)c21,i,nt,nt,nt,i
Cc1ccc(NC(=O)c2ncn(CCCNCC3CCCO3)n2)cc1C (stereo not given),i,i,?,nt,i
O=C(CN1CCC(n2nnc3cc(F)ccc32)CC1)NC1CCCCC1,21µM,i,i,i,i
Cc1cc(C(=O)N/N=C/c2ccc3c(c2)OCO3)c(C)n1-c1ccc(F)cc1,i,i,i,i,i
O=C(Nc1ccc2ccccc2c1)Nc1nnc(Br)s1,i,nt,nt,nt,?
CCOc1cc(/C=N/O)ccc1OCc1ccc([N+](=O)[O-])cc1,i,i,i,i,i
CC(=O)Nc1ccc(S(=O)(=O)NCCC(=O)N2CCN(C(c3ccccc3)c3ccccc3)CC2)cc1,i,i,i,i,i
COC(=O)CCCCCN1C(=O)/C(=C\c2ccncc2)SC1=S,i,i,25.9µM,i,i
CCN(CC)CC(=O)N1c2ccccc2Sc2ccccc21,i,i,i,i,i
O=C(Nc1ccc(F)c(S(=O)(=O)N2CCOCC2)c1)C1CCCCC1,18µM,i,i,?,i
O=C(CN1CCN(Cc2ccccc2)CC1)N/N=C/c1ccc(Br)s1,i,i,i,9.2µM,i
NC(=Nc1nc(-c2ccccn2)cc2ccccc12)c1ccccn1,0.73µM,?,?,nt,?
C(=C\c1c[nH]c2ccccc12)/c1nccc2ccccc12,i,nt,nt,nt,i
CCCCN1CC(C)(C)[C@H](CC(=O)NC)C1=O,i,nt,nt,nt,i
Cc1ccc(S(=O)(=O)CCC(=O)Nc2ccccc2C)cc1,i,i,i,i,i
COc1ccc(-n2nc(C(=O)NCC(=O)NC(C)C)c3ccccc3c2=O)cc1,i,i,i,i,i
CCOc1ccccc1CN1CCc2nc(N3CCN(C)CC3)ncc2C1,i,nt,nt,nt,i
Cc1cc(C)nc(N2CCCC(C(=O)NCc3cccs3)C2)n1 (stereo not given),16µM,i,i,i,i
Cc1cc(N2CCN(C(=O)c3ccco3)CC2)n2ncc(-c3ccccc3)c2n1,i,i,?,?,i
COc1ccc(Nc2ncc(C(=O)N3CCN(c4ccc(F)cc4)CC3)c3ccccc23)cc1,?,i,i,21µM,?
O=c1c2ccccc2nc(SCc2cccc(F)c2)n1-c1cccc(S(=O)(=O)N2CCCC2)c1,3.3µM,i,i,i,i
SMILES,KB-V1 MDR tox,SW480 rereplic,MCF10A rereplic,ELG1 repair inh,KB-3-1 tox
O=C(CCc1ccccn1)NC1CCCc2c1cnn2-c1ccc(F)cc1F (stereo not given),21µM,i,i,?,?
Cc1ccc(C(=O)N(CC(=O)NC2CCCC2)c2ccccc2F)s1,i,nt,nt,nt,i
COc1ccc2c(c1)CCc1c(C(=O)N3CCOCC3)noc1-2,16µM,i,i,?,i
Cc1ccccc1OCC(=O)NNC(=O)C1CC(=O)N(c2ccc3c(c2)OCCO3)C1 (stereo not given),i,?,i,i,i
CC(C)COc1ccc(C(=O)Nc2ccc([N+](=O)[O-])cc2)cc1,i,i,i,1.5µM,i
CC1=Nc2cc(C(=O)NCC3CCCO3)ccc2Sc2ccc(C)cc21 (stereo not given),i,1.03µM,2.06µM,i,?
CCOC(=O)c1cc(-c2ccc(OC)cc2F)nc2c1c(C)nn2CCC#N,i,i,i,12µM,i
Cn1ncc2c(Nc3cccc(Cl)c3)nc(Nc3cccc(Cl)c3)nc21,?,?,18.4µM,?,?
COC(=O)c1ccc(N=C2S/C(=C\c3cc(C)n(-c4cccnc4)c3C)C(=O)N2C)cc1,i,18µM,?,?,?
CCCn1c(SCC(=O)NCCc2ccccc2)nnc1-c1ccccn1,?,i,i,i,i
COc1cc(-c2cc3nc(NCc4ccco4)ccn3n2)cc(OC)c1OC,?,nt,nt,nt,i
Cc1ccc(NC(=O)CCc2c[nH]c3ccccc23)nc1,?,3.26µM,?,?,4.11µM
COc1cccc(NC(=S)NC(=O)c2cncc(Br)c2)c1,i,18µM,i,nt,?
CC(=O)N/N=c1\sc2ccccc2n1C,i,i,i,i,i
CCOC(=O)[C@@H](C)N(C(=O)OC(C)(C)C)S(=O)(=O)N(Cc1ccccc1)[C@@H](C(=O)OC)C(C)C,i,nt,nt,nt,i
Cc1nc(-c2ccccc2)sc1C(=O)/C=C/c1ccc(Cl)cc1,?,i,4.1µM,i,?
CC[N+]1=C(C)C(C)(C)c2cc(C)ccc21,i,i,?,13µM,?
O=C(c1cc2ccccc2cc1O)N1CCCC(C(F)(F)F)C1 (stereo not given),i,i,?,i,i
Cc1nn(C2CCS(=O)(=O)C2)c(Cl)c1/C=C/C(=O)OCC(=O)c1c[nH]c2ccccc12 (stereo not given),i,i,?,?,?
CCOC(=O)C1CCN(C(=O)c2sc3ncnc(N4CCC(C)CC4)c3c2C)CC1,i,i,?,23µM,i
S=C(NCCc1ccccc1)Nc1ccccn1,16µM,i,i,?,i
CCOc1ccc(OCCNC2CCCC2)cc1,?,i,i,i,i
Cn1cc(CN2CCCC(C(=O)c3cc(F)ccc3F)C2)c2ccccc21 (stereo not given),i,i,i,?,i
CCCC(=O)Nc1nn(C)c2nc3c(C)cccc3cc12,i,?,?,i,i
COC(=O)C1CC23C=CCN4CCC5(c6ccccc6NC15C2C)C43 (stereo not given),?,0.92µM,?,?,1.03µM
SMILES,KB-V1 MDR tox,SW480 rereplic,MCF10A rereplic,ELG1 repair inh,KB-3-1 tox
C[C@@H](C(=O)Nc1ccc2ccccc2c1)[C@H]1C[C@]1(C)[C@H](NS(=O)(=O)c1ccccc1)c1ccccc1,i,i,i,i,i
COc1ccccc1OCCCCCc1c(C)n[nH]c1C,4.6µM,i,i,?,?
CCCCN(C)c1nc(-c2ccco2)c2c(c1C#N)CC(C)(C)OC2,i,16.4µM,?,i,i
O=C(N/N=C/c1cc2c(cc1Br)OCO2)c1ccccn1,?,i,i,?,i
COc1ccc(CCNC(=S)NC(=O)c2ccccc2)cc1C,i,?,?,13µM,i
COC(=O)c1cccc(NC(=O)NC23CC4CC(CC(C4)C2)C3)c1,i,?,i,?,i
CCOC(=O)C1CCCN(C(=S)NC(=O)c2cc(Br)ccc2Cl)C1 (stereo not given),i,16µM,i,i,i

# Screens from PubChem.
